PAFAH1B3 FP inh = PAFAH1B3 enzyme inhibitors, primary screen, biochemical, fluorescence polarization, human | Platelet-activating factor acetylhydrolase IB subunit alpha1 (Homo sapiens), Q15102 | recombinant PAFAH1B3, FP-rhodamine probe | inhibition, % at 3.39 µM | 340,000 tested, 0.28% active;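 active means inhibition above the screen-wide average of all tested compounds plus 3 SD, cut at about 25% in these data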;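 further: 0% = enzyme with DMSO only and 100% = wells lacking PAFAH1B3 protein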
PP1 counter = PP1-alpha phosphatase inhibitors, primary screen, counter-screen for PP5 inhibitor project, biochemical, fluorescence, OMFP substrate, single point. 320,000 tested, 0.9% active. inhibition, % at 6.7 µM. purified PP1alpha. AID 2235, 2010;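 active means inhibition above the mean inhibition of all tested compounds plus 3 SD, computed separately for each screening campaign, cut at about 15% in these data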
PAFAH1B2 inh = PAFAH1B2 enzyme inhibitors, primary screen, biochemical, fluorescence polarization, human. Platelet-activating factor acetylhydrolase IB subunit alpha2 (Homo sapiens), P68402. recombinant PAFAH1B2, FP-rhodamine activity probe. inhibition, % at 3.39 µM. 340,000 tested, 1.2% active;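 active means inhibition above the mean of all tested compounds plus 3 SD, cut at about 24% in these data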;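 further: 0% = enzyme with DMSO and 100% = wells lacking PAFAH1B2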
PAFAH2 inh = PAFAH2 enzyme inhibitors, primary screen, biochemical, fluorescence polarization, human; Platelet-activating factor acetylhydrolase 2, cytoplasmic (Homo sapiens), Q99487; recombinant PAFAH2, FP-rhodamine activity probe; AID 492956, 2010; inhibition, % at 3.39 µM; 340,000 tested, 0.99% active;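 active means inhibition above the mean over all tested compounds plus 3 SD, cut at about 30% in these data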;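 further: inhibitors block probe labeling of enzyme so polarization drops; 0% = enzyme with DMSO and 100% = wells lacking PAFAH2 protein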
pPAFAH inh = pPAFAH enzyme inhibitors, primary screen, biochemical, fluorescence polarization, human. Platelet-activating factor acetylhydrolase (Homo sapiens), Q13093. recombinant pPAFAH, FP-rhodamine probe fluorescence polarization. inhibition, % at 3.39 µM. 330,000 tested, 1.5% active. AID 463082, 2010;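 active means inhibition above the mean inhibition across the screen plus 3 SD, cut at about 25% in these data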;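 further: inhibitors block binding of the rhodamine activity-based probe so polarization drops; 0% = enzyme with DMSO and 100% = wells lacking pPAFAH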
Target sequence (Q13093 whole entry, looked up): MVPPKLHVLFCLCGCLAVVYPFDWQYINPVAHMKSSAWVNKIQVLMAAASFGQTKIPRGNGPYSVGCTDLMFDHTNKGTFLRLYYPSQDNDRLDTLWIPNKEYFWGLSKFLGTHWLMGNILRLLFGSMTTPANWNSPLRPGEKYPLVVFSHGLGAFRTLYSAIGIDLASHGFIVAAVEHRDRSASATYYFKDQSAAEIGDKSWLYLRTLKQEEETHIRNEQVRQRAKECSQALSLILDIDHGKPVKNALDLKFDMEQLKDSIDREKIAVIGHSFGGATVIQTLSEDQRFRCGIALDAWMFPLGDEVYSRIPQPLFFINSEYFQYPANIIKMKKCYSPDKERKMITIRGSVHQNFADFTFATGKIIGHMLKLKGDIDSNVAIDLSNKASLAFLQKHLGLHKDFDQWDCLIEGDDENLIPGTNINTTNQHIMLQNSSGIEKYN
PP5 inh = PP5 phosphatase inhibitors, primary screen, biochemical, fluorescence | Serine/threonine-protein phosphatase 5 (Homo sapiens), P53041 | purified PP5c, OMFP substrate fluorescence | inhibition, % at 6.7 µM | 320,000 tested, 0.18% active | AID 1987, 2009;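 active means inhibition above the campaign's mean inhibition across all tested compounds plus 3 SD, cut at about 9.5% in these data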;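 further: 0% = DMSO only and 100% = 100 µM cantharidin control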
Starred values were filed as active, the others as inactive; x = no result shown. Sampled rows, rich in hits. Any-hit rate of the full collection: about 3.4%.

SMILES	PAFAH1B3 FP inh	PP1 counter	PAFAH1B2 inh	PAFAH2 inh	pPAFAH inh	PP5 inh
Cc1c(C(=O)OCC2CCCO2)[nH]c2c1C(=O)CC(c1ccco1)C2 (configuration not stated)	2	3	3	6	25*	-1
Cc1ccc(NC(=O)C2(c3ccc([N+](=O)[O-])cc3)CCCC2)cc1	8	-1	25*	10	4	3
O=C(COC(=O)c1ccc[nH]c1=O)NC1CCCCC1	2	0	5	-6	4	-1
Cc1ccc(NS(=O)(=O)c2ccc(OCC(=O)NCc3cccnc3)cc2)cc1	5	-3	2	-4	26*	1
CCN(CC)c1ccc(C(=O)OCC(=O)NCC2CCCO2)cc1 (configuration not stated)	0	10	5	73*	32*	0
O=C(Nc1ccccn1)c1ccc(S(=O)(=O)c2ccc(Cl)cc2)cc1	1	4	24*	-4	1	0
CC(C)C1C(c2ccccc2)NC(c2ccccc2)CC1(O)c1ccc(F)cc1 (configuration not stated)	2	4	1	1	1	2
COc1cc(N)c(Cl)cc1C(=O)OCC(=O)NCC1CCCO1 (configuration not stated)	-2	x	5	9	2	x
C=CCn1c(SCC(=O)c2ccc(O)c(O)c2)nnc1-c1ccc(OC)cc1	19	5	7	15	30*	3
CCOc1ccc(S(=O)(=O)NCCC(=O)OCC(=O)NC(=O)c2cccn2C)cc1	10	x	0	2	25*	x
Cc1ccc(CS(=O)(=O)CC(C)(O)c2ccc(Cl)cc2)cc1 (configuration not stated)	-8	2	27*	-1	8	1
Nn1c(SCC(=O)N2CCN(S(=O)(=O)c3ccc(Cl)cc3)CC2)nnc1-c1cccs1	-1	2	23	4	31*	3
N#Cc1c(N(CCO)CCO)nc(N)c2c(N)nc3c(c12)CC(=O)N3Cc1cccs1	12	2	8	12	26*	4
CC(C)CNC(=S)NNC(=O)c1csc2c1CCCC2	7	3	2	-1	0	4
COc1cc(O)cc2cc3c(c(O)c12)C(=O)CC(C)(O)O3 (configuration not stated)	19	-1	7	13	25*	2
COc1cc(Br)cc(CNc2ccc(F)c([N+](=O)[O-])c2)c1O	6	1	4	9	6	4
O=C(CNC(=O)c1ccc2c(c1)OCCO2)N=Nc1c(O)[nH]c2ccccc12	5	2	7	-4	3	2
CCCCN(C(=O)CCCc1nc2ccccc2s1)c1c(N)n(CC(C)C)c(=O)[nH]c1=O	-4	1	2	-10	1	4
Cc1cccc(NC(=O)CN2CCN(C(=O)CN3C(=O)NC4(CC(C)CC(C)(C)C4)C3=O)CC2)c1C (configuration not stated)	9	x	8	-10	x	x
CC(=O)c1cccc(Nc2nc(-c3cccc([N+](=O)[O-])c3)cs2)c1	-3	16*	5	1	6	1
C[C@@H]1C(=O)O[C@H]2[C@H](O)[C@@]34[C@H]5C[C@@H](C(C)(C)C)[C@]36[C@@H](OC(=O)[C@@H]6O)O[C@@]4(C(=O)O5)[C@@]12O	3	-1	6	1	3	3
C[C@H](CO)N1C[C@H](C)[C@@H](CN(C)S(=O)(=O)c2ccccc2)Oc2c(NS(=O)(=O)c3ccccc3)cccc2C1=O	-1	x	3	6	-5	x
COc1ccc(-n2nnnc2SCC(=O)c2ccc(O)c(O)c2)cc1	9	0	12	29	30*	3
Fc1ccc(-c2n[nH]c(=S)n2Cc2ccccc2)cc1	8	-4	28*	-5	2	2
O=C(O)c1cccc(-n2cccc2/C=C2/NC(=O)N(c3ccc(Cl)cc3)C2=O)c1	36*	x	28*	72*	x	x
SMILES	PAFAH1B3 FP inh	PP1 counter	PAFAH1B2 inh	PAFAH2 inh	pPAFAH inh	PP5 inh
Oc1ccc(/C=N/NC(=S)Nc2cccnc2)cc1O	13	1	2	13	33*	-1
O=C(c1ccccc1)C(Nc1cccc([N+](=O)[O-])c1)c1ccccc1 (configuration not stated)	2	x	-3	1	x	x
CC(=O)N[C@H]1[C@H](OC2CCCCC2)O[C@H](COC(C)=O)[C@@H](OC(C)=O)[C@@H]1OC(C)=O	2	-1	5	3	1	1
C/C=C/C=C/[C@H]1Cc2cc(O)cc(O)c2O1	x	-4	x	x	36*	-3
Cc1ccc(SCC(=O)NC(C)c2ccccc2)cc1 (configuration not stated)	0	-2	34*	0	-4	0
CCOC(=O)Cn1c(=O)oc2cc(S(=O)(=O)NCCc3ccc(C)cc3)ccc21	7	0	4	-8	29*	2
CCCCC(C(=O)OCC)C(N)Cc1ccc(F)cc1 (configuration not stated)	6	0	4	6	-1	4
Nc1nc(-c2ccc(Oc3ccccc3)cc2)c(CC(=O)O)s1	8	x	4	5	x	x
O=C(Cn1ncc2c3ccccc3n(Cc3ccc(Cl)cc3)c2c1=O)NCCCN1CCCC1=O	-2	2	1	-2	1	1
COc1ccc(C(=O)CSc2nnc(NC(=O)C3CC(=O)N(c4ccccc4)C3)s2)cc1 (configuration not stated)	-6	17*	-5	-5	4	2
CCOC(=O)/C(C#N)=C/c1cc(C)n(-c2ccc(C)cc2)c1C	6	-7	-1	-5	26*	1
COc1ccc(OC)c(CCNC(=O)c2ccc3c(c2)N(Cc2ccc(F)cc2)CCS3)c1	13	10	0	3	24	5
CC(C)C[C@H](NC(=O)c1[nH]cnc1C(=O)N[C@@H](Cc1ccccc1)C(=O)OCc1ccccc1)C(=O)OCc1ccccc1	-10	11	-5	-14	10	2
N#CC1=C(S)N(c2ccccc2)C(c2ccc(-c3ccc(Cl)c(Cl)c3)o2)NC1=O (configuration not stated)	-4	12	-2	-1	34*	0
CC(=O)c1cccc(NC(=O)CN2C(=O)C(=O)N(Cc3ccco3)C2=O)c1	1	4	0	-2	5	1
Cc1ccccc1-n1c(C)cc(/C=N/Nc2ccc([N+](=O)[O-])cn2)c1C	2	1	0	-2	5	1
COc1cc(C(=O)OCn2nnc3ccccc3c2=O)cc(OC)c1OC	1	5	5	-11	-6	2
Cc1ccc(S(=O)(=O)NCCCCCC(=O)NCCc2ccccc2)cc1	13	4	30*	-1	13	3
O=C(NC1CCCCC1)C(c1ccncc1)N(Cc1ccccc1)C(=O)c1ccc(-c2ccccc2)[nH]1 (configuration not stated)	1	16*	2	3	2	1
O=C(CCN1C(=O)/C(=C\C=C\c2ccccc2)SC1=S)Nc1ccccc1C(=O)O	8	2	5	9	30*	2
